ELG1 repair inh: inhibitors of ELG1-dependent DNA repair in HEK293T cells; HEK293T ELG1-luciferase reporter, luminescence, 16 h; DNA damage induced by 5-fluorouridine; Potency, µM (highest dose often 46.1 µM), hits mostly inhibitors; 330,000 tested, 2.3% active; AID 504467; also: nearly all actives have a fitted effect of over 55% in size
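5-Fluorouridine DNA damage + compound/DMSO, 2,000 cells/well, 16 h, 37 °C/5% CO2. ONE-Glo, 30 min RT, luminescence. Readout = decrease in reporter signal.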
SW480 rereplic: induces DNA re-replication in SW480 colon adenocarcinoma cells | SW480 DNA re-replication, Hoechst DNA content imaging, 48 h | Potency, µM (doses to about 46.1 µM), usual class: activators | 340,000 tested, 1.8% active | AID 624297; also: nearly all actives have a fitted effect of over 55% in size
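Hoechst fluorescence of nuclei (405 nm excitation, 500-530 nm emission) measured by plate-scanning imager after 48 hr compound exposure at 37 C; re-replication scored as increased number of nuclei with elevated intensity.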
KB-V1 cytotox: KB-V1 MDR subline cytotoxicity. AID 1347076. Potency, µM (series often up to 46.1 µM), actives largely listed as cytotoxic. KB-V1 MDR cells viability, CellTiter-Glo, 72 h. 400,000 tested, 3.4% active; also: nearly all actives have a fitted effect of over 60% in size
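Drug-selected KB-V1 cells, grown in DMEM lacking phenol red with 10% FBS, receive compound titrations; after three days at 37 degrees C, surviving cell ATP is quantified by CellTiter-Glo luminescence and responses normalized and curve-fitted.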
KB-3-1 cytotox: KB-3-1 parental cell cytotoxicity; KB-3-1 viability, CellTiter-Glo ATP luminescence, 72 h; Potency, µM (titrated, usually from 46.1 µM), actives largely listed as cytotoxic; 400,000 tested, 1.4% active; AID 1347075; also: nearly all actives have a fitted effect of over 60% in size
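Multi-concentration cytotoxicity screen in KB-3-1 cells grown in DMEM lacking phenol red with 10% FBS. After 72 h at 37 °C with compound, ATP-dependent luminescence was recorded.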
MCF10A rerep: inducers of DNA re-replication in MCF 10A breast cells; Potency, µM (highest dose often 46.1 µM), most hits filed as activators; AID 624296; 350,000 tested, 2.9% active; MCF 10A DNA re-replication, Hoechst nuclear intensity, 48 h; also: nearly all actives have a fitted effect of over 50% in size
Large screens that a line does not name were inactive. A selection: hits, their analogues and other compounds. The true share with any hit is near 8.2%. Calls follow the shape of the dose curve; as a rule, active = well fitted curve in the direction sought with a large enough effect; inconclusive = small, poorly fitted or top-dose-only effect, or another doubt; inactive = no such curve, though single readings can be large; an effect the other way counts as inactive or inconclusive.

CC[C@@H](NC(=O)[C@H](Cc1ccccc1)NC(=O)CC[C@H]1O[C@@H](n2ccc(=O)[nH]c2=O)[C@H](O)[C@@H]1O)c1ccccc1	none (no result: ELG1 repair inh, SW480 rereplic, MCF10A rerep)
CN(c1ccccc1)S(=O)(=O)c1cccc(NC(=O)CSc2nccc(=O)[nH]2)c1	none (no result: KB-V1 cytotox, KB-3-1 cytotox)
Clc1ccccc1C(c1ccccc1)(c1ccccc1)n1ccnc1	KB-V1 cytotox 15µM, MCF10A rerep 14µM
N#Cc1c(NC(=O)c2ccc(Cn3cc(Br)cn3)o2)sc2c1CCCCCC2	KB-V1 cytotox 2.6µM, KB-3-1 cytotox inconclusive, MCF10A rerep inconclusive
O=C(Nc1ccccc1N1CCCC1)c1cc(S(=O)(=O)N2CCOCC2)ccc1Cl	none
CCOc1ccc(C(=O)NCC(=O)N2CC=C(c3ccccc3)CC2)cc1OCC	none
Cc1ccc(N/C(=N/S(=O)(=O)c2cccs2)c2ccccc2)c(C)c1	SW480 rereplic inconclusive, KB-V1 cytotox 9.2µM, KB-3-1 cytotox inconclusive, MCF10A rerep inconclusive
COc1ccc2c(c1)sc(N)[n+]2Cc1cc(C)cc2cccnc12	ELG1 repair inh inconclusive, SW480 rereplic 8.2µM, KB-V1 cytotox 4.6µM, KB-3-1 cytotox 4.6µM, MCF10A rerep 4.6µM
COc1ccc(OC)c(NC(=O)c2ccccc2SC)c1	KB-V1 cytotox 18.4µM
Cn1c(C(=O)N2CCN(c3ncccn3)CC2)cc2c(=O)n(C)c3ccccc3c21	ELG1 repair inh 9.2µM
Cc1ccc(SCCSc2nc(N)cc(=O)[nH]2)cc1	KB-V1 cytotox 8.2µM
O=S(=O)(Nc1nc(-c2sccc2Cl)cs1)c1cc(Cl)ccc1Cl	MCF10A rerep 8.2µM
COc1cc(C(O)c2nc(-c3csc4ccccc34)cs2)ccc1F (stereo unspecified)	none (no result: ELG1 repair inh, SW480 rereplic, MCF10A rerep)
CC(Oc1ccccc1F)C(=O)NNC(=O)c1ccc(F)c(S(=O)(=O)N2CCOCC2)c1 (stereo unspecified)	none (no result: KB-V1 cytotox, KB-3-1 cytotox)
O=C(N/N=C/c1ccc(Sc2nc3ccccc3[nH]2)o1)c1ccncc1	none
COc1ccc2c(c1)C(=O)C(=O)N2CC1COc2ccccc2O1 (stereo unspecified)	SW480 rereplic inconclusive, KB-V1 cytotox inconclusive, KB-3-1 cytotox 15µM, MCF10A rerep inconclusive
COc1cc2nc(SCC(=O)NCc3ccco3)n(Cc3ccc(Cl)cc3)c(=O)c2cc1OC	SW480 rereplic 18.4µM, KB-V1 cytotox inconclusive, KB-3-1 cytotox 10.3µM, MCF10A rerep 14.6µM
COC(=O)c1cc2c(=O)c3ccccc3oc2nc1/C=C/N(C)C	none
COc1cc(NC(=O)c2ccc(-c3c(C)noc3C)c3ccoc23)cc(OC)c1OC	KB-V1 cytotox 5.8µM, KB-3-1 cytotox inconclusive (no result: ELG1 repair inh, SW480 rereplic, MCF10A rerep)
Cc1nnc(NC(=O)c2cc(-c3ccco3)nc3ccccc23)s1	none (no result: SW480 rereplic, KB-V1 cytotox, KB-3-1 cytotox, MCF10A rerep)
O=c1/c(=C/c2ccccn2)sc2n1CN(c1ccccc1)CN=2	SW480 rereplic inconclusive
COc1ccccc1N(C)S(=O)(=O)c1ccc(C(=O)Nc2cccc(S(=O)(=O)N3CCOCC3)c2)cc1	KB-3-1 cytotox inconclusive, MCF10A rerep inconclusive (no result: ELG1 repair inh)
Cc1c(C=O)ccc(N(C)C)c1C	KB-3-1 cytotox inconclusive (no result: ELG1 repair inh, SW480 rereplic, MCF10A rerep)
O=C(OCc1cc(=O)n2nc(C3CC3)sc2n1)c1ccc(NC(=O)c2ccccc2F)cc1	KB-V1 cytotox inconclusive (no result: ELG1 repair inh, SW480 rereplic, MCF10A rerep)
CC(=O)Nc1ccc(Nc2nc(C)c([N+](=O)[O-])c(N(C)c3ccccc3)n2)cc1	ELG1 repair inh 21µM, KB-V1 cytotox inconclusive
Cc1ccc(NC(=O)CSCc2cc(=O)n3ccsc3n2)c(C)c1	KB-V1 cytotox inconclusive
CC(C)OC(=O)Cn1cc(C#N)c2ccccc21	none
CCC(C)NC(=O)Cn1c(=O)n(-c2ccc(OC)c(OC)c2)c(=O)c2ccccc21 (stereo unspecified)	none (no result: ELG1 repair inh, SW480 rereplic, MCF10A rerep)
